As a reminder, the inhibition is the share of the control response that was lost under treatment.

For some of these results: Measured potencies and affinities stand elsewhere. Active and inactive are the calls of the source.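 The calls were made as follows, unless noted: active = calcium signal ratio cut to more than 3 SD under the fully stimulated control mean yet still positive, in both repeats and the primary screen; inactive = the rest.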

The values that follow come from PubChem BioAssay.

In experiment [1] the test system is TRPC4 beta (transient receptor potential cation channel C4), mouse. The experiment is described as follows: activators of mouse TRPC4 channel, confirmation, cell-based, Fluo4 calcium, HEK293 TRPC4beta/mu-opioid, duplicates, 10 µM (AID 2426;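 active = fluorescence ratio normalized to control raised more than 50% in primary screen plus both repeat runs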). Conditions: Fluo4 calcium fluorescence, at 10 µM; stronger effect = higher value.
The test system of experiment [2] is transient receptor potential cation channel C4 beta (TRPC4), mouse. Nature of the experiment: activators of mouse TRPC4 channel, confirmation, cell-based, second round, Fluo4, HEK293 TRPC4beta/mu-opioid, 1 µM (AID 2461;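 active = primary screen active and over 50% activation in each of two duplicate runs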). Conditions: Fluo4 calcium fluorescence, at 1 µM; stronger effect = higher value.
Experiment [3] deals with TRPC4 (transient receptor potential cation channel C4 beta), mouse. The experiment is described as follows: positive allosteric modulators of mouse TRPC4, confirmation, cell-based, second round, Fluo-4, HEK293 TRPC4beta/mu-opioid, 1 µM (AID 2554;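 active = primary screen hit whose fluorescence ratio, in both repeats, exceeds the weak agonist control mean by 3 SD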). Conditions: DAMGO EC20, Fluo-4 calcium flux, at 1 µM; stronger effect = higher value. On the technique in general: A change in cytosolic calcium serves as a functional read-out for many receptors and channels.

For experiment [4], the system named is TRPC4 beta (transient receptor potential cation channel C4), mouse. Nature of the experiment: positive allosteric modulators of mouse TRPC4, confirmation, cell-based, Fluo-4, HEK293 TRPC4beta/mu-opioid (AID 2555;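 active = primary screen hit whose calcium fluorescence ratio, in both repeats, exceeds the weak agonist control mean by 3 SD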). The following applies: DAMGO EC20, Fluo-4 calcium flux, at 10 µM; stronger effect = higher value.
The target in experiment [5] is Short transient receptor potential channel 4 (Mus musculus) (UniProt Q9QUQ5). The experiment is described as follows: inhibitors of mouse TRPC4 channel, confirmation, cell-based, Fluo4, HEK293 TRPC4beta/mu-opioid (AID 2636;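 active = calcium signal cut by more than 3 SD below the full-agonist control yet still positive, in both repeats and the earlier primary screen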). Conditions: DAMGO, Fluo4 calcium flux, at 10 µM; stronger effect = higher value.
Short transient receptor potential channel 4 (Mus musculus), sequence (Q9QUQ5 whole entry, looked up): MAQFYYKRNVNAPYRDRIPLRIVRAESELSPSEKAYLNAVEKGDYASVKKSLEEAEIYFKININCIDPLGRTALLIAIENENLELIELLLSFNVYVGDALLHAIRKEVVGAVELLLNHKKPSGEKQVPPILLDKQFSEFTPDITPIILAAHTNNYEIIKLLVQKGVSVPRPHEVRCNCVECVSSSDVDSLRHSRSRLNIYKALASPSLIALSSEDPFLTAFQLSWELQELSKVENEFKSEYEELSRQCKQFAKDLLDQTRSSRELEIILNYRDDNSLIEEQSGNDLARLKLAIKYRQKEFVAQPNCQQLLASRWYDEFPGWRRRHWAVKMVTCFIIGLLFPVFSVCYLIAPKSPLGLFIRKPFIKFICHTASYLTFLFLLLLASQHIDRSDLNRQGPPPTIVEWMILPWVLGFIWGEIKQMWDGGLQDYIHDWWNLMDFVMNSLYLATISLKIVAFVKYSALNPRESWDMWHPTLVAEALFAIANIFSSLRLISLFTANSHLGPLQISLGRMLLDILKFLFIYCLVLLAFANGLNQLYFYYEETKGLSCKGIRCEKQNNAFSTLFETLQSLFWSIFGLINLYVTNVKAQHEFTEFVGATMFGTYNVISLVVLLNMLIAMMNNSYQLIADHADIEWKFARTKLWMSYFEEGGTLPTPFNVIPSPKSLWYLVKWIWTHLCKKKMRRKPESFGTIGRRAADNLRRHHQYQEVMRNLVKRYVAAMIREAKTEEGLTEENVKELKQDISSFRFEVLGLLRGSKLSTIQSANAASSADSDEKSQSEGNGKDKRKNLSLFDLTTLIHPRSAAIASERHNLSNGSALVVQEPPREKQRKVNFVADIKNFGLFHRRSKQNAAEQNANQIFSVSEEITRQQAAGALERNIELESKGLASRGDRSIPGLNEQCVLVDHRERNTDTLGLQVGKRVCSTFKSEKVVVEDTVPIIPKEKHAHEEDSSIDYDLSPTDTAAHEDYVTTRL
The target is the same in experiment [6]. The experiment is described as follows: inhibitors of mouse TRPC4 channel, confirmation, cell-based, second round, Fluo4, HEK293 TRPC4beta/mu-opioid, 1 µM (AID 2637).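 As to inhibition: percent of integrated ratio relative to wells lacking test compound.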 The following applies: Fluo4 calcium flux, DAMGO, at 1 µM; stronger effect = higher value.
Experiment [7] has the same target. The experiment is described as follows: mouse TRPC4 channel activators, dose response, cell-based, HEK293 TRPC4/mu-opioid, Fluo-4 calcium (AID 434937;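 active = primary screen activator hit with a dose response curve and TRPC4 channel activation at any tested dose; inactive = no activation, no dose response, or not a primary hit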).
The target is the same in experiment [8]. Nature of the experiment: TRPC4 positive allosteric modulators, dose response, cell-based, HEK293 TRPC4/mu-opioid, Fluo-4 calcium, EC20 DAMGO (AID 434941;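 active = earlier screen potentiator hit that boosts the TRPC4 ion channel at some dose, with a dose response; inactive = no potentiation, no dose response, or not a prior hit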;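 also: calcium entry triggered by an EC20 dose of DAMGO at the co-expressed mu-opioid receptor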).
The target is the same in experiment [9]. Nature of the experiment: mouse TRPC4 channel inhibitors, dose response, cell-based, HEK293 TRPC4/mu-opioid, Fluo-4 calcium (AID 434942;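 active = primary screen inhibitor hit that blocks the TRPC4 channel at some tested dose, yielding a dose curve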).
For experiment [10], the target named is Short transient receptor potential channel 6 (Mus musculus) (UniProt Q61143). The experiment is described as follows: inhibition of mouse TRPC6 channel, confirmation, selectivity assay for TRPC4 inhibitor project, cell-based, HEK293, membrane potential dye, duplicate (AID 434948;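 active = active in primary screen and both duplicates, each dropping signal beyond three positive-control SD with fluorescence still positive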). Conditions: HEK293 TRPC6, membrane potential dye fluorescence, at 10 µM, stimulated with maximal-effect acetylcholine; stronger effect = higher value.
Short transient receptor potential channel 6 (Mus musculus), sequence (Q61143 whole entry, looked up): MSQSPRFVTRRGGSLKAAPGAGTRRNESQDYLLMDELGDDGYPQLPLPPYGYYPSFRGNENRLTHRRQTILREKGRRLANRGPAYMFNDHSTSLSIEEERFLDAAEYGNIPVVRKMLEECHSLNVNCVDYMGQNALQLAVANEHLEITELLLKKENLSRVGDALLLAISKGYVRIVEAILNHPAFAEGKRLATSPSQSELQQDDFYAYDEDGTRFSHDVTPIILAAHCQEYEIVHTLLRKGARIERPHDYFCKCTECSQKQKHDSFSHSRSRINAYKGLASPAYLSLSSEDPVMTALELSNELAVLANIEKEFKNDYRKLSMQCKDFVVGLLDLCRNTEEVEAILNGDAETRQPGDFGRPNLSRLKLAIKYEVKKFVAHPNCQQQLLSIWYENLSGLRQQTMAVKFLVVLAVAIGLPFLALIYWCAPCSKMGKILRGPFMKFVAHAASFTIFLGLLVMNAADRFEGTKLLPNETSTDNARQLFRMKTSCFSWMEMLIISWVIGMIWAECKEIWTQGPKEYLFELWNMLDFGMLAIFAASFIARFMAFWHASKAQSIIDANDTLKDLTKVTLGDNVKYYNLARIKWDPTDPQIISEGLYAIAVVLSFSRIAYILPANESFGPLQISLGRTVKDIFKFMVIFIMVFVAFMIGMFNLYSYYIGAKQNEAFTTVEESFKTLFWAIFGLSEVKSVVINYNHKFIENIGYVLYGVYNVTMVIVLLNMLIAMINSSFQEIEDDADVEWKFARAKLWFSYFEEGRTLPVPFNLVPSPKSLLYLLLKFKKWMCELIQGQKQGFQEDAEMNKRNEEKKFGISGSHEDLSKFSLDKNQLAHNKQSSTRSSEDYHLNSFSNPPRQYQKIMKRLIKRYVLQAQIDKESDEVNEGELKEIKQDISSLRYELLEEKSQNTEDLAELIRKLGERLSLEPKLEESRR

The target is the same in experiment [11]. Nature of the experiment: activation of mouse TRPC6 channel, confirmation, selectivity assay for TRPC4 activator project, cell-based, HEK293, membrane potential dye, duplicate (AID 434950;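 active = membrane potential signal rise above negative control mean plus 3 SD in both duplicates, also active in the earlier TRPC4 screen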). Conditions: HEK293 TRPC6, membrane potential fluorescence, at 10 µM; stronger effect = higher value.
The target is the same in experiment [12]. Nature of the experiment: TRPC6 potentiation by TRPC4 potentiator hits, confirmation, selectivity assay for TRPC4 potentiator project, HEK293 cells, membrane potential dye, duplicate (AID 434952;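 active = compound raising the membrane signal above positive-control mean plus 3 SD in both repeats, and a primary screen hit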). The following applies: HEK293 TRPC6, membrane potential dye fluorescence, at 10 µM, maximal acetylcholine added after compound; stronger effect = higher value.
Experiment [13] deals with Short transient receptor potential channel 4 (Mus musculus) (UniProt Q9QUQ5). Nature of the experiment: calcium flux activators in TRPC4/5HT1a cells, counter-screen for TRPC4 activator project, cell-based, second counter screen, HEK293 TRPC4/5HT1a, Fluo-4 (AID 434977;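 active = calcium signal rise above buffer-control mean plus 5 SD in both duplicates, and also a hit in the primary screen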). Conditions: Fluo-4 calcium flux, at 10 µM; stronger effect = higher value.
Experiment [14] in a line: calcium flux inhibitors in TRPC4/5HT1a cells, confirmation, counter-screen for TRPC4 inhibitor project, cell-based, second counter screen, HEK293 TRPC4/5HT1a, Fluo-4 (AID 434978;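 active = primary screen active whose calcium signal fell more than 3 SD beyond the full-serotonin control mean in both duplicate plates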;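 as to outcome: serotonin given first at submaximal then at maximal dose after compound preincubation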). Conditions: Fluo-4 calcium flux, at 10 µM, serotonin added to trigger calcium flux; stronger effect = higher value.
In experiment [15] the test system is TRPC4 (mouse), co-expressed with 5HT1a in HEK293. The experiment is described as follows: calcium flux potentiators in TRPC4/5HT1a cells, confirmation, counter-screen for TRPC4 potentiator project, cell-based, second counter screen, HEK293 TRPC4/5HT1a, Fluo-4 (AID 434979;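 active = signal rise over 3 SD above mean of control wells given weak agonist, in both repeats and first screen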). The following applies: Fluo-4 calcium flux, at 10 µM, serotonin added at its EC20 dose; stronger effect = higher value.

The nature of experiment [16]: calcium flux activation in mu-opioid HEK293 cells, confirmation, counter-screen for TRPC4 activator project, cell-based, HEK293 mu-opioid receptor line (AID 449723;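 active = hit in primary screen, with calcium signal over 5 SD above buffer well mean in both duplicates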;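 also: counter screen cells carry the mu-opioid receptor alone and lack TRPC4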). The following applies: Fluo-4 calcium fluorescence, at 10 µM; stronger effect = higher value.
Experiment [17] is described as follows: calcium flux enhancement in mu-opioid HEK293 cells, confirmation, counter-screen for TRPC4 allosteric potentiator project, cell-based, HEK293 mu-opioid receptor line (AID 449724;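 active = calcium signal rise more than 3 SD above the low-dose agonist control mean, in both duplicate plates and the primary screen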;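 also: HEK293 cells carrying mu-opioid receptor only with no TRPC4 channel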). Conditions: Fluo-4 calcium flux, at 10 µM, compound added before EC20 DAMGO stimulus; stronger effect = higher value.
The nature of experiment [18]: thallium flux activation in parental CHO cells, counter-screen for KCNQ1 potentiator project (AID 493006;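 active = duplicate-averaged activation above buffer control mean plus 5 SD of those controls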). Conditions: parental CHO-K1 cells, FluxOR thallium flux, at 10 µM; stronger effect = higher value.
The target of experiment [19] is Potassium voltage-gated channel subfamily KQT member 1 (Homo sapiens) (UniProt P51787). The experiment is described as follows: KCNQ1 potassium channel potentiators, confirmation, FluxOR thallium flux, CHO cells, duplicates (AID 493007;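 active = potentiation averaged over duplicate wells exceeding buffer-only control mean by more than 3 SD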;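 also: cells depolarized by a potassium plus thallium sulfate stimulus after compound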). Conditions: KCNQ1 cell line, FluxOR thallium flux fluorescence, at 10 µM; stronger effect = higher value, % of reference activator effect, buffer zero.
Potassium voltage-gated channel subfamily KQT member 1 (Homo sapiens), sequence (P51787 whole entry, looked up): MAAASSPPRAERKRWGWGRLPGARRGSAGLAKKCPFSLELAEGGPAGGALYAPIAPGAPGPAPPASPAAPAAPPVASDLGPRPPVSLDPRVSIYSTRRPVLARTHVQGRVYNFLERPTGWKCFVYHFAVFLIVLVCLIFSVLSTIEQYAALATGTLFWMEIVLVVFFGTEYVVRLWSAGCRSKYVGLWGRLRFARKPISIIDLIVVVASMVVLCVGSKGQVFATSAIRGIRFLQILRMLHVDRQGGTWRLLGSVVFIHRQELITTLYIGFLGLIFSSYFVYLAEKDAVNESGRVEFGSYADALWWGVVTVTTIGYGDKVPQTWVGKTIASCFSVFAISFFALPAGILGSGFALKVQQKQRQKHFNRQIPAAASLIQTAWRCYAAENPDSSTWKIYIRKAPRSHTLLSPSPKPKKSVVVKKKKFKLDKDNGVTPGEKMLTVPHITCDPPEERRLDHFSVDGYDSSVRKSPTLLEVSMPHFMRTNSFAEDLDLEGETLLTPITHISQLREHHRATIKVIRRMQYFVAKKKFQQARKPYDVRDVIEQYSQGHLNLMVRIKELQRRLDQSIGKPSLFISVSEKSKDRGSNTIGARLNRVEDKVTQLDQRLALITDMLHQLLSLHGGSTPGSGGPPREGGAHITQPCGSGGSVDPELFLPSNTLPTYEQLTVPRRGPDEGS

Experiment [20] concerns the target Potassium voltage-gated channel subfamily KQT member 2 (Rattus norvegicus) (UniProt O88943). The experiment is described as follows: rat KCNQ2 channel potentiation, selectivity assay for KCNQ1 potentiator project, KCNQ2-CHO-K1 cells (AID 493009;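 active = mean duplicate potentiation above the buffer control mean plus 5 SD of buffer wells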;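 also: assay conditions were tuned for KCNQ1 rather than KCNQ2 modulators; signal is max minus min fluorescence divided by baseline after thallium stimulus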). Conditions: FluxOR thallium flux fluorescence, at 10 µM; stronger effect = higher value, scaled: buffer 0, activator control 100.

Potassium voltage-gated channel subfamily KQT member 2 (Rattus norvegicus), sequence (O88943 whole entry, looked up): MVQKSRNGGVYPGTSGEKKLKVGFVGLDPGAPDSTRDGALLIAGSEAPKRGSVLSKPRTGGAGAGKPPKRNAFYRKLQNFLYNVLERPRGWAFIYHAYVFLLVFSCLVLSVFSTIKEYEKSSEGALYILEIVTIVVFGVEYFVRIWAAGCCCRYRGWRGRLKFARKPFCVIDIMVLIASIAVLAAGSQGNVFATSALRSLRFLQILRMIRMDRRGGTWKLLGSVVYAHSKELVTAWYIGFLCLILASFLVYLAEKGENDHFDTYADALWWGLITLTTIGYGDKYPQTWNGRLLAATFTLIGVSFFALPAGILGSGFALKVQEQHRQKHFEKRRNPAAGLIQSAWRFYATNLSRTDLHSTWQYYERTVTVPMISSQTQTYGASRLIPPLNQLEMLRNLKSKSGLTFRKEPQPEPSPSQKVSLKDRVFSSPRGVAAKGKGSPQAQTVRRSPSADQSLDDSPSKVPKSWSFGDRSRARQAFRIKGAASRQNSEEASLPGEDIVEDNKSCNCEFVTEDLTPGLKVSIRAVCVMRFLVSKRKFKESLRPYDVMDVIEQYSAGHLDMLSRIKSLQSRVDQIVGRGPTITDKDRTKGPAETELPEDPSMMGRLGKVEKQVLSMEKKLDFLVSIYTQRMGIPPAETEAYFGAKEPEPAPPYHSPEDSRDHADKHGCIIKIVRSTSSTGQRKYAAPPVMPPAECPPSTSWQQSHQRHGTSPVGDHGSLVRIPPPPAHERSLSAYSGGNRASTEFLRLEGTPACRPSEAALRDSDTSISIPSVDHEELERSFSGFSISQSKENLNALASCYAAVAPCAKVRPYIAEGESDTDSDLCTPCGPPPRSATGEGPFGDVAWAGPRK

As for `C=CCNC(=O)C(=O)NCC1CCCN1S(=O)(=O)c1cccs1` (stereo not drawn), the outcome in experiment [1], in [2], in [3], in [4], in experiment [5] and in experiment [6] was inactive. Also, the outcome in experiment [7], in experiment [8], in experiment [9], in experiment [10], in experiment [11] and in experiment [12] was inactive. Besides, the outcome in [13], in experiment [14], in experiment [16] and in experiment [17] was inactive. For the same molecule, the potentiation in [15] is 11.2% (active).
Turning to `CN(C)CCCN(C(=O)CCc1ccccc1)c1nc2ccc(F)cc2s1`, the outcome in experiment [1], in experiment [2], in [3], in experiment [4], in experiment [5] and in experiment [6] was inactive. The outcome in experiment [7], in experiment [8], in experiment [9], in [10], in experiment [11] and in experiment [12] was inactive. In addition, the outcome in [13], in [14], in experiment [15], in [16], in experiment [17] and in experiment [18] was inactive. The result in experiment [19] and in experiment [20] was inactive.
As to `CC(C)CCn1c(N2CCN(c3cccc(Cl)c3)CC2)nc2c1c(=O)[nH]c(=O)n2C`, the result in [1], in experiment [2], in experiment [3], in experiment [4], in experiment [5] and in experiment [6] was inactive. Besides, the result in [7], in experiment [8], in [9], in experiment [10], in [11] and in [12] was inactive. Further, the outcome in experiment [13], in experiment [14], in experiment [15], in experiment [16] and in experiment [17] was inactive.
As for `Cc1ccc2nc(C)cc(Nc3ccc4c(c3)OCCO4)c2c1`, the result in experiment [1], in [2], in [3], in experiment [4], in experiment [6] and in experiment [7] was inactive. Moreover, the outcome in experiment [8], in experiment [11], in [12], in experiment [13], in experiment [14] and in experiment [15] was inactive. Moreover, the outcome in experiment [16] and in experiment [17] was inactive. In addition, the inhibition in experiment [5] was 90% (active); in experiment [10] it was 50% (active).
`CCCNC(=O)c1nnsc1S(=O)c1ccc(Cl)cc1` (stereo not drawn): the result in experiment [1], in experiment [2], in experiment [3], in experiment [4], in experiment [7] and in experiment [8] was inactive. For the same molecule, the call in [10], in [11], in experiment [12], in experiment [13], in experiment [15] and in experiment [16] was inactive. The result in experiment [17] was inactive. Also, the inhibition in experiment [5] was 88% (active); in [6] it was 42% (active); in [14], 20.3% (active).
Consider `CCc1nc2ccccc2n1Cc1ccccc1OC`, for which the result in [1], in experiment [2], in experiment [3], in experiment [4], in experiment [7] and in experiment [8] was inactive. Moreover, the molecule was classed as inactive in experiment [10], in [11], in [12], in [13], in experiment [15] and in experiment [16]. Further, in experiment [17], the outcome was inactive. Besides, the inhibition was 66% (active) in experiment [5], 48% (active) in [6] and 43.4% (active) in [14].
For `Cc1ccc(OCCn2c(C)nc3ccccc32)cc1`, the result in [1], in [2], in experiment [3], in [4], in [7] and in [8] was inactive. The molecule was classed as inactive in [10], in [11], in experiment [12], in experiment [13], in [15] and in [16]. Also, the outcome in experiment [17] was inactive. Moreover, the values for the inhibition in experiment [5], in [6] and in experiment [14] were 94% (active), 61% (active) and 13% (active), respectively.
